Sampled rows, rich in hits. Any-hit rate of the full collection: about 1.6%.
KCNQ2 block = inhibitors of rat KCNQ2 potassium channel; O88943; CHO-K1 KCNQ2, FluxOR thallium flux, 20 min; stronger effect = lower value; B-score at 10 µM; 1.1% of 310,000 active;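 active means fluorescence ratio B-score at most minus 3 library SDs, with starting brightness B-score within 2 library SDs, cut at about -5.5 in these data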
Target sequence (O88943 whole entry, looked up): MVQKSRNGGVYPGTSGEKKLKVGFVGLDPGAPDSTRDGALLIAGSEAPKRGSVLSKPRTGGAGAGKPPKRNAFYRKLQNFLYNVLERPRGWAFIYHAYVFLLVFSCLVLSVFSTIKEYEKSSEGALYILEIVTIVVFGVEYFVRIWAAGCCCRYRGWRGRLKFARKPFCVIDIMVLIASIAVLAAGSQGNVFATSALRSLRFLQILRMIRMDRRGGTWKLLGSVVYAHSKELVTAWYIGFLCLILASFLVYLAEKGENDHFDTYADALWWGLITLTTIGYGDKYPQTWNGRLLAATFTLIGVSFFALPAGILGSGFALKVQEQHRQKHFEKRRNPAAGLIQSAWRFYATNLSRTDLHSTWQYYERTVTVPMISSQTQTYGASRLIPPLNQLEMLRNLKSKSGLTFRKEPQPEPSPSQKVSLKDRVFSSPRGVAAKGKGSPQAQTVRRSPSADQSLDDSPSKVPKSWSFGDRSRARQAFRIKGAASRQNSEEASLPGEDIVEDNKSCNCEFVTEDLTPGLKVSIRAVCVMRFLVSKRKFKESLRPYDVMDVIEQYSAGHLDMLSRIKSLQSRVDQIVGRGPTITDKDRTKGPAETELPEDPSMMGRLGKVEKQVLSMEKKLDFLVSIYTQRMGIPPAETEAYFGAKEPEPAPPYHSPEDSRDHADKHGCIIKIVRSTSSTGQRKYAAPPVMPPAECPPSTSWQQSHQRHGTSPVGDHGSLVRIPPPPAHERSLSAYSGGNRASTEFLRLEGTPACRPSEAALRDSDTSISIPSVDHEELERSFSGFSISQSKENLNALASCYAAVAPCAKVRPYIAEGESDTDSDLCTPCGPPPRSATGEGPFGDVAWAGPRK
KCNQ2 enhance = potentiators of rat KCNQ2 potassium channel; O88943; B-score at 10 µM; 0.54% of 310,000 active; CHO-K1 KCNQ2, FluxOR thallium flux fluorescence; stronger effect = higher value;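 active means fluorescence ratio B-score at least 3 SD of library B-scores, with initial fluorescence B-score within 3 of them, cut at about 5.3 in these data; same plate scores as AID 2156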;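 further: B-score of peak minus minimum over baseline fluorescence ratio after K+ and Tl+ stimulus; positive B-score means potentiation of KCNQ2 with more thallium influx and brighter signal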
* = called active by the depositor; i = inactive; · = no result given.

SMILES	KCNQ2 block	KCNQ2 enhance
COc1ccccc1CNC(=O)CS(=O)(=O)Cc1ccccc1	i	·
CCOc1ccccc1N(CC(=O)NC1CCCCC1)C(=O)CCC(=O)Nc1nccs1	i	0.83
CS/C(=C/[N+](=O)[O-])Nc1cccc2c1C(C)CC2(C)C (centres undefined)	i	·
Cc1ccccc1NC1=NC(=S)N(c2ccccc2)C12CCCCC2	i	5.55*
O=C(NCC1CCCO1)c1cccc2ccccc12 (centres undefined)	i	0.01
O=C(c1ccc(Cl)c(Cl)c1)N1CCC(=O)N(C(COCc2cccc(Cl)c2)Cc2ccccc2)CC1 (centres undefined)	-6.19*	-6.19
O=C(CCN1CCc2ccccc2CC1)c1ccc2c(c1)OCCO2	-5.8*	-5.8
CN(C)c1ccc(C(C(=O)NCc2ccccc2)N(Cc2ccco2)C(=O)c2snc(C(N)=O)c2N)cc1 (centres undefined)	i	1.79
Cn1c(CNC(=O)C(Cc2ccccc2)NC(=O)c2ccccc2F)cc(=O)n(C)c1=O (centres undefined)	i	·
C/C(=N\Nc1nc2ccccc2[nH]1)c1ccc(Cl)s1	i	13.4*
COc1ccc(C(=O)NC(=S)Nc2ccc(CN3CCOCC3)cc2)cc1OC	i	·
O=Cc1ccccc1-c1cn(CN2C(=O)c3ccccc3C2=O)nn1	i	1.65
NC(=O)NC(=O)COC(=O)CCCCCNS(=O)(=O)c1ccc2c(c1)OCCO2	i	·
Cc1nc2ccccn2c1C(=O)OCC#N	i	·
CSCCC(=O)N1CCCC(N(C)CCc2ccccc2)C1 (centres undefined)	i	0.53
CC(C)S(=O)(=O)C1=NSC2=NC(=O)/C(=C\c3ccc(-c4ccccc4)o3)C(=N)N21	-5.94*	-5.94
CCNc1nc(NC(C)C)nc(SCCOc2ccc(C)cc2)n1	-5.56*	-5.56
O=C(NC(Cc1c[nH]c2ccccc12)C(=O)N/N=C/c1cccc2ccccc12)c1cccs1 (centres undefined)	-8.1*	-8.1
Cc1cc(C)c(S(=O)(=O)NNC(=O)C2CCN(Cc3ccccc3)CC2)c(C)c1	i	0.43
COc1cc(C(=O)Nc2nc(-c3cccs3)cs2)cc(OC)c1OC	-7.13*	-7.13
N#CCc1ccc(OC(=O)c2cnccc2C(F)(F)F)cc1	i	·
CCOc1ccc(C(=O)C(C)OC(=O)CN2C(=O)NC(C)(C)C2=O)cc1 (centres undefined)	i	0.44
O=C(Nc1cccc(C(F)(F)F)c1)c1cccnc1	i	1.83
CCCCN1CCCC1CNC(=O)c1cc(C#N)c2ccccc2c1OC (centres undefined)	i	0.8
COc1ccc(OCCNC2CCCC2)cc1	i	1.11
SMILES	KCNQ2 block	KCNQ2 enhance
C(=N\n1cnnc1)/c1ccccn1	i	·
O=C(O)c1cc(S(=O)(=O)Nc2ccccc2Cc2ccccc2)ccc1Cl	-8.11*	-8.11
CCC1Oc2ccc(C)cc2N(Cc2cccc(C)c2)C1=O (centres undefined)	-5.89*	-5.89
COCc1cc(C)nc(SCC(=O)Nc2cc(C(F)(F)F)ccc2N2CCOCC2)c1C#N	-5.63*	-5.63
Oc1c(Cl)cc(Cl)cc1CNc1nc2ccccc2[nH]1	-6.17*	-6.17
Clc1ccc(CONc2ncnc3nonc23)c(Cl)c1	i	6.88*
Cc1ccc(NC(CC(=O)c2ccccc2)c2ccc(F)cc2)cc1 (centres undefined)	i	·
COc1ccc2oc(C(=O)N(C)Cc3ccc4c(c3)OCCO4)c(C)c2c1	-6.71*	-6.71
CN(C)c1nnnn1Cc1ccccc1	i	·
Cc1ccsc1/C=N/NC(=O)c1nnn(-c2nonc2N)c1CSc1ccccc1	i	2.16
Cc1cc(Cl)ccc1OCC(=O)NCCOc1nc(N2CCCCC2)nc(N2CCOCC2)n1	i	·
CCC(C)n1cnc2c(c1=O)c1nc3ccccc3nc1n2Cc1ccc2c(c1)OCO2 (centres undefined)	i	0.06
O=C(NC1CCCC1)C1CCN(C(=O)c2ccc(Cl)cc2Cl)CC1	i	·
CC(C)(C#N)NC(=O)C1CCCN1S(=O)(=O)c1ccc2ccccc2c1 (centres undefined)	i	0.97
CCN1CCSc2ccc(C(=O)NCc3ccccc3C)cc21	i	·
COc1ccc(OC)c(NC(=O)CCN2CCN(CCO)CC2)c1	i	0.44
COc1ccc(C)cc1Nc1n[n+](-c2ccccc2)c(-c2ccc(N(C)C)cc2)s1	-5.74*	-5.74
CCCCN(C(=O)COC(=O)CSc1ccc([N+](=O)[O-])cc1)c1c(N)n(CCC)c(=O)[nH]c1=O	i	0.4
O=C(NC(Cc1ccccc1)C(=O)N1CCCCCC1)c1ccccc1 (centres undefined)	i	·
O=C1/C(=C/c2cccc(F)c2)Oc2cc(O)ccc21	i	·
Cc1noc(C)c1COc1ccc(C(=O)OCC(=O)Nc2ccc(C(=O)N(C)C)cc2)cc1	i	·
CCC(CO)n1c(SCc2cc(=O)oc3cc(C)ccc23)nc2ccccc2c1=O (centres undefined)	-7.65*	-7.65
Cc1ccc(S(=O)(=O)NCC(C)n2nc(C)cc2C)cc1 (centres undefined)	i	2.68
CC(C)[C@@H]1CC[C@@H](C)c2c(-c3ccccc3)n[nH]c21	-7.2*	-7.2
O=C(Nc1cc2c3c(c1)CC(=O)N3CCC2)C1CC1	i	·
SMILES	KCNQ2 block	KCNQ2 enhance
C=CCn1c(CSCc2ccccc2)nnc1SCC(=O)N1CCN(c2ccccc2)CC1	i	·
CC12CC(O)C3c4ccc(O)cc4CCC3C1CC/C2=N\O (centres undefined)	i	·
COc1cccc(N2CCN(c3ncnc4c3[nH]c3ccccc34)CC2C)c1 (centres undefined)	-11.1*	-11.1
Cc1ccc(-c2nnn(CC(=O)N(CCN3CCOCC3)C(C(=O)NC(C)(C)C)c3ccco3)n2)cc1 (centres undefined)	i	·
CC(C)Cc1cc(C(=O)N2CCC(N3CCC(C(=O)N4CCOCC4)CC3)CC2)n[nH]1	i	0.2
O=C(COc1ccc2ccc(=O)oc2c1)N1CCc2ccccc21	i	2.14
COc1ccccc1NC(=O)c1cc(C)nc2ccccc12	i	·
CCOc1ccc(N(Cc2ccc(OC)cc2)C(=O)c2ccco2)cc1	i	·
CC(C)(CO)NCC(O)Cn1cc(C=O)c2ccccc21 (centres undefined)	i	1.73
Cc1cc(/C=C(/C#N)c2cccc(F)c2)c(C)n1-c1cccnc1	-8*	-8
CC(C)c1cc(C(=O)N2CCCC(Nc3ccc(F)cc3)C2)nc(N)n1 (centres undefined)	i	0.14
O=C1CC2(CCN(C(=O)c3cccc(F)c3)CC2)Oc2ccccc21	i	·
CCCCN(C(=O)c1cc(Cl)nc2ccccc12)c1c(N)n(CCCC)c(=O)[nH]c1=O	i	1.14
Cc1cc(C)c(C)c(S(=O)(=O)N2CCN(c3ccc(O)cc3)CC2)c1C	i	0.38
Cc1ccc(-c2cc(C(F)F)n3ncc(C(=O)N4CCN(c5cccc(C)c5C)CC4)c3n2)cc1	-6.42*	-6.42
Cc1ccc(C(=O)NCc2ccccn2)cc1NC1=NC2CS(=O)(=O)CC2S1 (centres undefined)	i	1.58
O=[N+]([O-])c1ccc(C2CCCC/C2=N/OCc2ccc(F)cc2)c([N+](=O)[O-])c1 (centres undefined)	i	·
O=C(O)C1CCCCC1C(=O)NCc1ccc(Cl)c(Cl)c1 (centres undefined)	i	·
COc1ccc(Br)cc1-c1nc(C)c(C(C)=O)n1O	-7.19*	-7.19
Cc1[nH]nc(SCC(=O)N(C)c2ccccc2)c1[N+](=O)[O-]	i	0.04
CCN=C(NCC)SC1CC(=O)N(c2cccc(OC)c2)C1=O (centres undefined)	-5.8*	-5.8
